PubChem BioAssay (NCI)
About 83,000 compounds went through this panel and 20% of them were active in at least one assay; those are over-represented in the sample as a whole.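 Cell lines were cultured in 96-well plates, exposed to a single compound concentration, and assessed for percent growth 48 hours later.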 Activity calls are given as the source filed them. The calls were made as follows: active = growth percent below 10; inactive = the rest.

Legend:
Test in all cases: NCI-60 one-dose screen, 48 h (100 = growth as untreated, 0 = no growth, -100 = all killed)
Conditions in all cases: 10 µM
[1] = system: NCI-H23 lung
[2] = system: NCI-H226 lung
[3] = system: NCI-H322M lung
[4] = system: HOP-62 NSCLC
[5] = system: NCI-H460 lung
[6] = system: HOP-92 NSCLC
[7] = system: NCI-H522 lung
[8] = system: A549/ATCC NSCLC
[9] = system: 786-0 renal
[10] = system: COLO 205 colon
[11] = system: DU-145 prostate
[12] = system: K-562 leukemia
[13] = system: MALME-3M melanoma
[14] = system: MDA-MB-231 breast
[15] = system: RXF 393 renal
[16] = system: SF-268 CNS
[17] = system: SF-295 CNS
[18] = system: SF-539 CNS
[19] = system: UACC-257 melanoma
[20] = system: M14 melanoma

Measured: growth

COc1ccc(-c2ccc(/C=N/NC(=O)c3[nH]c4ccc(Br)cc4c3-c3ccccc3)o2)cc1
inactive: [1] 50% | [2] 44.1% | [3] 70.4% | [4] 47.2% | [5] 16.8% | [6] 85.9% | [8] 42.5% | [9] 34.9% | [10] 63.1% | [11] 75.5% | [12] 10.5% | [13] 47% | [14] 52.6% | [15] 16.8% | [16] 37.9% | [19] 63.2% | [20] 17%
active: [7] -44.1% | [17] 4.48% | [18] -14.1%

CN1CCN(c2ccc(C(=O)/C=C/c3cc(Br)ccc3F)cc2)CC1
inactive: [1] 49.4% | [2] 61.6% | [3] 93.3% | [4] 77.1% | [5] 67.2% | [6] 31.6% | [7] 66.4% | [8] 28.5% | [9] 27.1% | [10] 34.8% | [11] 44.8% | [13] 78.9% | [14] 26.9% | [15] 38.8% | [16] 88.6% | [17] 60.7% | [19] 73.8% | [20] 52.1%
active: [12] -35.5% | [18] 2.31%

CN(C(=O)c1ccc(C(F)(F)F)cc1C(F)(F)F)c1sc2c(c1C#N)CCC(=O)C2
inactive: [1] 50% | [2] 102% | [3] 93.6% | [4] 92% | [5] 113% | [6] 80.6% | [8] 94.4% | [9] 85.2% | [10] 112% | [11] 103% | [13] 99% | [14] 71.1% | [16] 85% | [17] 65.1% | [19] 99% | [20] 73.9%
active: [7] -59.7% | [12] 6.49% | [15] 7.86% | [18] -37.6%

COc1cccc(/C=N/NC(=O)c2ccc3nc(-c4ccc(Cl)cc4)[nH]c3c2)c1O
active: [1] -95.2% | [2] -85.8% | [3] -81.6% | [4] -91.9% | [5] -84.4% | [6] -85.2% | [7] -83% | [8] -76.8% | [9] -90.3% | [10] -88.8% | [11] -96.1% | [12] -37.2% | [13] -96.3% | [14] -72.8% | [15] -96.5% | [16] -79% | [17] -91.3% | [18] -99% | [19] -83.8% | [20] -79.5%

COc1ccc(C(=O)Nc2sc3c(c2C#N)CCC(=O)C3)cc1C(F)(F)F
inactive: [3] 85.9% | [8] 25.5% | [11] 25.3% | [16] 26.8%
active: [1] -13.7% | [2] 6.58% | [4] -9.95% | [5] 0.213% | [6] -30.9% | [7] -64.4% | [9] 7.91% | [10] -89.1% | [12] 3.54% | [13] -52.3% | [14] -50.8% | [15] -41.9% | [17] -15.4% | [18] -82.7% | [19] -15.8% | [20] -16.8%

COc1cc2c(cc1OC)/C(=C\c1sc(Nc3ccc(O)cc3)nc1O)C(C(=O)O)=N2
active: [7] -18.3% | [10] -30.7% | [11] 6.39% | [18] -20.2% | [20] 4.93%
inactive: [1] 47% | [2] 63.7% | [3] 53.8% | [4] 39.2% | [5] 18.2% | [6] 36.4% | [8] 56.4% | [9] 29.1% | [12] 11.2% | [13] 12.8% | [14] 29.8% | [15] 25% | [16] 54.2% | [17] 11.9% | [19] 48.8%

COc1ccc(N(C)c2cc(C#N)nc3ccccc23)cc1/C=C/C(=O)NO
inactive: [11] 16.7%
active: [1] -83.4% | [2] -39% | [3] 0.0682% | [4] -48% | [5] 0.587% | [6] -12.2% | [7] -75.4% | [8] 7.16% | [9] -9.47% | [10] -34.2% | [12] 4.1% | [13] -56.5% | [14] -73.5% | [15] -82.2% | [16] -30% | [17] -73.8% | [18] -89.6% | [19] -26.2% | [20] 2.45%

O=C(Nc1ccc(F)c(Cl)c1)c1cc(-c2ccc(F)cc2F)ccc1O
active: [1] -46.9% | [2] -23.4% | [3] 2.57% | [4] -13% | [5] 0.118% | [6] -20.6% | [7] -15% | [8] 9.32% | [9] 9.93% | [10] 4.58% | [12] 6.16% | [13] -28.6% | [14] -24.5% | [15] -16.6% | [16] 4.5% | [17] -82.1% | [18] -7.23% | [19] -13.5%
inactive: [11] 13.3% | [20] 20%
